Sampled rows, rich in hits. Any-hit rate of the full collection: about 0.93%.
TRPML1 blocker: qHTS for Inhibitors of the Human Mucolipin Transient Receptor Potential 1 (TRPML1); activity change, negative = inhibition, % (test concentration not listed); AID 624415, 2012; TRPML1-inducible cells, Ca2+ dye fluorescence, FDSS; hits give low values; inhibition of EC80 agonist-evoked calcium signal; Mucolipin-1 (Homo sapiens), Q9GZU1; actives 0.02% (n = 390,000); in the data active = activity change below about -50%; inconclusive = between about -30% and that limit;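 also: stimulus is agonist 54-4 at its EC80 concentration; % is scaled to controls: 0 for no effect and ±100 for the full control effect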
Target sequence (Q9GZU1 whole entry, looked up): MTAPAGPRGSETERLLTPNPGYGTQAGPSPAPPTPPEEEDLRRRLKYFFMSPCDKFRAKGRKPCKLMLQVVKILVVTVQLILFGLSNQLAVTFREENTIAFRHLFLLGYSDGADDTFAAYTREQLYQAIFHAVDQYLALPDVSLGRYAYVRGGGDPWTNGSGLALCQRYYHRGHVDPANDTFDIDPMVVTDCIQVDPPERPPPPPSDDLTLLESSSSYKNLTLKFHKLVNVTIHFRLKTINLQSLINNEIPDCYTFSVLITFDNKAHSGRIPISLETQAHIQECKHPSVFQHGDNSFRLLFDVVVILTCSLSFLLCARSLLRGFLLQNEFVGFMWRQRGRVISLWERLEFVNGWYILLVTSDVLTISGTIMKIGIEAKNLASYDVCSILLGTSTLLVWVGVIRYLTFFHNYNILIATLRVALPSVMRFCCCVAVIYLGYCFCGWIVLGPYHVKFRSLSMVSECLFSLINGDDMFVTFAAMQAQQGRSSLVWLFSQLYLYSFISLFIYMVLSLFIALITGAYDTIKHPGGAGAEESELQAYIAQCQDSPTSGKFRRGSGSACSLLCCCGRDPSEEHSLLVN
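Tet-induced TRPML1-DL cells loaded with Ca8 no-wash calcium dye were read kinetically on FDSS. Compound addition was followed by EC80 agonist 54-4 (4 uM final); inhibition was read over 110 s.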
TRHR agonist-1: qHTS for Small Molecule Agonists and Allosteric Enhancers of Human TRH Receptor: Primary Screen for Agonists. TRHR cells, calcium flux fluo-8, FDSS agonist mode. activation, % at 2 µM. actives 0.18% (n = 360,000). AID 493084, 2011; in the data active = activation above about 30%; also: 0% is about no effect
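In this calcium-flux screen, cells bearing human TRHR are dye-loaded with fluo-8, baselined for 10 cycles, then exposed to library compounds; positive kinetic calcium responses during the agonist phase mark hits, with TRH as control.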
HEK293 tox: qHTS of GLP-1 Receptor Inverse Agonists: Cytotox Screen | HEK293 cAMP-luciferase reporter cells, luminescence, 24 h | actives 0.13% (n = 410,000) | AID 624418, 2012 | Potency, µM (titrated, usually from 38.3 µM), without a hit: at the top dose activity change, negative = inhibition, most hits filed as inhibitors;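 also: loss of luciferase light is scored as toxicity; potency is read from the fitted curve at half-maximal effect; % is scaled to controls: 0 for no effect and ±100 for the full control effect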
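Cells in DMEM/10% Nu serum/1% pen-strep, 1536-well format. Pre-incubated 12 h, dosed with 23 nL compound, incubated a further 24 h. Luciferase detection, 12 min at room temp, luminescence.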
TRHR enhancer-1: qHTS for Small Molecule Agonists and Allosteric Enhancers of Human TRH Receptor: Primary Screen for Enhancers. Thyrotropin-releasing hormone receptor (Homo sapiens), P34981. TRHR cells, fluo-8 calcium fluorescence, EC20 TRH enhancement. enhancement, % at 2 µM. actives 0.66% (n = 360,000); in the data active = enhancement above about 30%; also: 0% is about no effect
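TRHR-expressing cells loaded with fluo-8 calcium dye were read kinetically (ex 480/em 530) during compound addition, then stimulated with an EC20 of TRH (10 nM final). Enhancement of the Gq-mediated intracellular calcium response was scored.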
TRPML1 agonist: qHTS for Agonists of the Human Mucolipin Transient Receptor Potential 1 (TRPML1). AID 624414, 2012. Mucolipin-1 (Homo sapiens), Q9GZU1. actives 0.12% (n = 410,000). TRPML1-expressing cells, Ca2+ dye fluorescence, FDSS. activation, % (no concentration beside the values); in the data active = activation above about 50%; inconclusive = mostly about 30% to 49%; also: 0% is about no effect
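TRPML1-DL cells, Tet-induced overnight (~16 h, 37 degrees C), loaded 45-90 min at room temperature with Ca8 no-wash calcium dye plus quencher. FDSS fluorescence: 10 s baseline, compound pin-transfer, 110 s agonist read, then EC80 54-4 (4uM final) and 110 s antagonist read.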
PTHR1 agonist: qHTS for PTHR1 Agonists: Primary Screen. HEK293 GP2 PTHR1 cells, GloSensor cAMP luminescence, 1 h. Potency, µM (top dose mostly 115 µM), inactives show at the top dose activation, usual class: activators. actives 0.075% (n = 410,000). AID 743266, 2014; also: potency is read from the fitted curve at half-maximal effect; nearly all actives have a fitted effect of over 55% in size
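HEK-293-derived GP2 cells expressing PTHR1 and a GloSensor cAMP reporter, 3,000/well, plated overnight, given luciferin plus IBMX (each 0.5 mM as added) for 1 h at 37 °C, then compound for 1 h at 37 °C. Luminescence was read after 15 min at room temperature.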
TRHR enhancer-2: qHTS for Small Molecule Agonists and Allosteric Enhancers of Human TRH Receptor: Confirmation Screen for Enhancers; shares compounds with TRHR enhancer-1; TRH receptor cell assay, enhancer confirmation qHTS; activity change, negative = inhibition, % at 46.1 µM; 970 tested, under 10 active; AID 493076, 2011;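 also: compound effect scored on response to added TRH at EC20 of 10 nM; 0% is about no effect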
TRHR agonist-2: qHTS for Small Molecule Agonists and Allosteric Enhancers of Human TRH Receptor: Confirmation Screen for Agonists; shares compounds with TRHR enhancer-1; TRHR-expressing cells, agonist activation read-out; Potency, µM (top dose mostly 46.1 µM), for the others: top-dose activation, hits mostly activators; actives 8% (n = 970); also: potency is read from the fitted curve at half-maximal effect; 0% is about no effect; nearly all actives have a fitted effect of over 75% in size
Active calls of the source: *; ! = not active in a repeat; [ ] = another dose, or the depositor's remark. Unless noted, calls follow the shape of the dose curve; as a rule, active = well fitted curve in the direction sought with a large enough effect; inconclusive = small, poorly fitted or top-dose-only effect, or another doubt; inactive = no such curve, though single readings can be large; an effect the other way counts as inactive or inconclusive.

What do the screens show for `CCCCCCCCCCCCCCCCOC(=O)N1CCN(/[N+]([O-])=N/Oc2ccc([N+](=O)[O-])cc2[N+](C)=O)CC1`?
TRPML1 blocker: 4; TRPML1 agonist: 2

What do the screens show for `CCN1C(=O)c2cccc3c(S(=O)(=O)Nc4ccccc4OC)ccc1c23`?
TRPML1 blocker: 2; TRHR agonist-1: 56*; HEK293 tox: 18%; TRHR enhancer-1: 18; TRPML1 agonist: -1; PTHR1 agonist: -29%; TRHR enhancer-2: -6; TRHR agonist-2: inconclusive

How did COc1ccc(NC(=O)CN(C)C(=O)c2cccc3ccccc23)cc1 do in these assays?
TRPML1 blocker: -2; TRHR agonist-1: 0; HEK293 tox: -1%; TRHR enhancer-1: 0; TRPML1 agonist: -1; PTHR1 agonist: -87%

How did Nc1ncnc2c1[nH]c(=S)n2C1OC(CO)C(O)C1O (centres undefined) do in these assays?
TRPML1 agonist: -1

Results for COc1ccc(C(=O)Nc2ncnc3nc[nH]c23)cc1 ?
TRPML1 agonist: -1

Results for CCCC(=O)Nc1cccc2c1CCCC2 ?
TRPML1 blocker: 3; TRHR agonist-1: 0; HEK293 tox: 9%; TRHR enhancer-1: 49*; TRPML1 agonist: -1; PTHR1 agonist: -22%; TRHR enhancer-2: -1; TRHR agonist-2: 0%

What do the screens show for `CCOC(=O)C1=C(CNCCc2ccc(Cl)cc2)NC(=O)NC1c1ccc2c(c1)OCO2` (centres undefined)?
TRPML1 blocker: 14; TRHR agonist-1: 0; HEK293 tox: -22%; TRHR enhancer-1: 41*; TRPML1 agonist: 0; PTHR1 agonist: -18%; TRHR enhancer-2: 7; TRHR agonist-2: inconclusive

How did Cc1c(O)ccc2cc(S(=O)(=O)c3ccccc3)c(=O)oc12 do in these assays?
TRPML1 blocker: 5; TRHR agonist-1: 37*; HEK293 tox: inactive; TRHR enhancer-1: 2; TRPML1 agonist: inconclusive; PTHR1 agonist: -26%; TRHR enhancer-2: 1; TRHR agonist-2: 23µM*

Results for Nc1c(C(=O)C2CC2)sc2nc(-c3ccccc3)cc(C(F)(F)F)c12 ?
TRPML1 blocker: -9; TRHR agonist-1: 43*; HEK293 tox: 93%; TRHR enhancer-1: 10; TRPML1 agonist: inconclusive; PTHR1 agonist: inactive; TRHR enhancer-2: 9; TRHR agonist-2: 8.2µM*

What do the screens show for `CCCCOc1ccc(C(=O)N/C(=C/C=C/c2ccccc2)C(=O)O)cc1`?
TRPML1 blocker: 16; TRHR agonist-1: 29; HEK293 tox: -21%; TRHR enhancer-1: -1; TRPML1 agonist: 0; PTHR1 agonist: inactive; TRHR enhancer-2: -6; TRHR agonist-2: 0%

Results for CS(=O)(=O)c1cccc(-c2csc(N3CCC(C(N)=O)CC3)n2)c1 ?
TRHR agonist-1: 0; TRHR enhancer-1: 48*!; PTHR1 agonist: -48%; TRHR enhancer-2: 4; TRHR agonist-2: 7%

Results for COc1ccc(N(C(C)C(=O)N(C)Cc2ccccc2)S(C)(=O)=O)cc1 (centres undefined) ?
TRHR agonist-1: 0; HEK293 tox: -19%; TRHR enhancer-1: 50*; PTHR1 agonist: inactive; TRHR enhancer-2: 1; TRHR agonist-2: 0%

What do the screens show for `Cn1c(SCC(=O)NCc2ccco2)nnc1-c1ccc(S(=O)(=O)N2CCOCC2)cc1`?
TRPML1 blocker: -2; TRHR agonist-1: 0; HEK293 tox: 9%; TRHR enhancer-1: 47*; TRPML1 agonist: 5; PTHR1 agonist: -5%[57.5 µM]; TRHR enhancer-2: -3; TRHR agonist-2: -1%

Results for CC(=O)N(O)c1ccc(/C=C2\C=Cc3ccccc32)cc1 ?
TRPML1 agonist: -1

What do the screens show for `CCn1c(CNC(=O)COc2ccc(C(C)C)cc2)nnc1SCC(=O)Nc1cc(F)ccc1C`?
TRPML1 blocker: -12; TRHR agonist-1: -1; HEK293 tox: -12%; TRHR enhancer-1: 41*; TRPML1 agonist: 1; PTHR1 agonist: inactive; TRHR enhancer-2: -3; TRHR agonist-2: 3%

Results for Cc1ccc(NCc2ccc(O)c3ncccc23)cc1 ?
TRPML1 blocker: 3; TRHR agonist-1: 0; HEK293 tox: -17%; TRHR enhancer-1: 46*; TRPML1 agonist: 1; PTHR1 agonist: -3%; TRHR enhancer-2: 4; TRHR agonist-2: 1%

How did CN1CCN(C(=O)Nc2ccccc2)CC1 do in these assays?
TRPML1 blocker: 7; TRHR agonist-1: 1; HEK293 tox: 16%; TRHR enhancer-1: -2; TRPML1 agonist: 1; PTHR1 agonist: -22%

How did O=C(CCc1nc2ccccc2c(=O)[nH]1)Nc1cc(Cl)ccc1N1CCCC1 do in these assays?
TRPML1 blocker: 8; TRHR agonist-1: -1; HEK293 tox: -7%; TRHR enhancer-1: 47*; TRPML1 agonist: 3; PTHR1 agonist: -17%; TRHR enhancer-2: -2; TRHR agonist-2: -1%

What do the screens show for `CN(C)C1CCC(CC2CCc3ccccc32)CC1` (centres undefined)?
TRPML1 agonist: -1

Results for CCOc1ccc(N(Cc2nnc3n2CCCCC3)C(=O)Nc2cccc(C)c2)cc1 ?
TRPML1 blocker: 44; TRHR agonist-1: 0; HEK293 tox: -2%; TRHR enhancer-1: 58*; TRPML1 agonist: 0; PTHR1 agonist: inactive; TRHR enhancer-2: -5; TRHR agonist-2: 1%

What do the screens show for `ONC(=Nc1ccccc1)c1ccc(Cl)cc1`?
TRPML1 blocker: 4; TRHR agonist-1: 0; HEK293 tox: -13%; TRHR enhancer-1: -2; TRPML1 agonist: 1; PTHR1 agonist: -28%
